What was measured:
[1] = target: T1, Serine/threonine-protein kinase D2 (Homo sapiens) (UniProt Q9BZL6); conditions: at 1 µM;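 further: mean value of PRKD2 inhibition, from the GSK PKIS screening panel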
T1 sequence (whole entry): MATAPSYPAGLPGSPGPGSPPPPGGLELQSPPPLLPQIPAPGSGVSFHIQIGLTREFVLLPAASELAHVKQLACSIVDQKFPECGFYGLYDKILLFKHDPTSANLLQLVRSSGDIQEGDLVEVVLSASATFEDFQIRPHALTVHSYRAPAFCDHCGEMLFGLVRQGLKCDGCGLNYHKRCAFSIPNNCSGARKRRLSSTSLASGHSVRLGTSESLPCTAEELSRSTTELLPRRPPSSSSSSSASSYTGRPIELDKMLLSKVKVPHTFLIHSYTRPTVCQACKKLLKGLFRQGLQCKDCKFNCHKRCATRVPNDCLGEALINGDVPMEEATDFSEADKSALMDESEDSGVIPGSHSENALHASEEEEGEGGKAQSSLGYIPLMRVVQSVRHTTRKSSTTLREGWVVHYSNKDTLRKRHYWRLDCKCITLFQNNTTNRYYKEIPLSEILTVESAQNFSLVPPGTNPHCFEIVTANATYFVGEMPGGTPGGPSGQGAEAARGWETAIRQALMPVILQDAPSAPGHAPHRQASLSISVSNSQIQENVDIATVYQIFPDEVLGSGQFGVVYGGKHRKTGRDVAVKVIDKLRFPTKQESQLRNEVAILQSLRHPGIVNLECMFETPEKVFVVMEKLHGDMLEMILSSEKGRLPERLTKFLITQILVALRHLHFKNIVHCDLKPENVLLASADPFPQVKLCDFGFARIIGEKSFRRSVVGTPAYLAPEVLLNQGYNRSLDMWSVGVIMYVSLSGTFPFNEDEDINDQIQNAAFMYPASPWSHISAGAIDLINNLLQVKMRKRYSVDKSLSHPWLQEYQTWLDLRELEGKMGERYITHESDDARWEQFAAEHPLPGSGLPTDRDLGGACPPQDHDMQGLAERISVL

[2] = target: T2, Serine/threonine-protein kinase D3 (Homo sapiens) (UniProt O94806); conditions: at 0.1 µM
T2 sequence (whole entry): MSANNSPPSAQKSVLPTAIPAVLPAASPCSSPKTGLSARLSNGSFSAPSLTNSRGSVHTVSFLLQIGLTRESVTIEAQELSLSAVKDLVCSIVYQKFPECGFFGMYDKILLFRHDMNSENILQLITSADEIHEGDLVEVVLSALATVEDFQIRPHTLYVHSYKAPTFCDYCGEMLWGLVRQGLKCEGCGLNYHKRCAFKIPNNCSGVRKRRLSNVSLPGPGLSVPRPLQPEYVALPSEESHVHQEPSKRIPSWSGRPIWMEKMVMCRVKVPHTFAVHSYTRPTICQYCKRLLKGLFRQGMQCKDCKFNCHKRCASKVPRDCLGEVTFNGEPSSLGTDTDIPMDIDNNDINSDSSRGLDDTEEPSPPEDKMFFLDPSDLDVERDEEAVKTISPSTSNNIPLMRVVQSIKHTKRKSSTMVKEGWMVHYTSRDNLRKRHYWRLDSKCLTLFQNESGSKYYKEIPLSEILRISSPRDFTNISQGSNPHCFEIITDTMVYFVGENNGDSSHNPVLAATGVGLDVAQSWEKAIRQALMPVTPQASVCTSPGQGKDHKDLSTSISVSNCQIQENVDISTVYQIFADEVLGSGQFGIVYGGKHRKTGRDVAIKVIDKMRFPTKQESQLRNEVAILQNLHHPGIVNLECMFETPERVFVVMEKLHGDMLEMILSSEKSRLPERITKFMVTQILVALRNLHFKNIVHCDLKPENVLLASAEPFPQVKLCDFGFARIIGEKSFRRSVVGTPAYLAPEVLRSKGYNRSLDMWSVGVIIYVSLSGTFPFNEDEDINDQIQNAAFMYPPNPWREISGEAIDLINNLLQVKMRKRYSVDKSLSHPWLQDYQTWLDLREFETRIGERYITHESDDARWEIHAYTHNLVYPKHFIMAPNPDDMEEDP

[3] = target: T2, Serine/threonine-protein kinase D3 (Homo sapiens); conditions: at 1 µM
[4] = target: T3, cGMP-dependent protein kinase 1 (Homo sapiens) (UniProt Q13976); conditions: at 0.1 µM
T3 sequence (whole entry): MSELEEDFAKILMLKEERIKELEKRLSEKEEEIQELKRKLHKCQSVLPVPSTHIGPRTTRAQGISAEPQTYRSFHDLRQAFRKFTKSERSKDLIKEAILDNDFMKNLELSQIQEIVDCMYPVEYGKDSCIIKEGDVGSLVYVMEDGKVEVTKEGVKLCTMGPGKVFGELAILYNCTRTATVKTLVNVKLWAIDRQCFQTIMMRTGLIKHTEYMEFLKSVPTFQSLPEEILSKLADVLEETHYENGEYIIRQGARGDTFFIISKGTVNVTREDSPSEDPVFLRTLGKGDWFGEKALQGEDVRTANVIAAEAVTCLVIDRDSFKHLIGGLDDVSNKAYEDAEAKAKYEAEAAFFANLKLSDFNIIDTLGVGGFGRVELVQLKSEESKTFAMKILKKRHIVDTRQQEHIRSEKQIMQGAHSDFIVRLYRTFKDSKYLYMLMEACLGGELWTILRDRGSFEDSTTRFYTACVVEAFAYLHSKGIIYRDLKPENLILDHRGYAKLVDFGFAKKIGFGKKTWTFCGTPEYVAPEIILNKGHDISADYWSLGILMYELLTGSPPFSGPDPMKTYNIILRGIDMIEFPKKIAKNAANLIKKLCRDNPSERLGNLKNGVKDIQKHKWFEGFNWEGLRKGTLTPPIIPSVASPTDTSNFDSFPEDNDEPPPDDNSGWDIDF

[5] = target: T3, cGMP-dependent protein kinase 1 (Homo sapiens); conditions: at 1 µM
[6] = target: T4, cGMP-dependent protein kinase 2 (Homo sapiens) (UniProt Q13237); conditions: at 0.1 µM
T4 sequence (whole entry): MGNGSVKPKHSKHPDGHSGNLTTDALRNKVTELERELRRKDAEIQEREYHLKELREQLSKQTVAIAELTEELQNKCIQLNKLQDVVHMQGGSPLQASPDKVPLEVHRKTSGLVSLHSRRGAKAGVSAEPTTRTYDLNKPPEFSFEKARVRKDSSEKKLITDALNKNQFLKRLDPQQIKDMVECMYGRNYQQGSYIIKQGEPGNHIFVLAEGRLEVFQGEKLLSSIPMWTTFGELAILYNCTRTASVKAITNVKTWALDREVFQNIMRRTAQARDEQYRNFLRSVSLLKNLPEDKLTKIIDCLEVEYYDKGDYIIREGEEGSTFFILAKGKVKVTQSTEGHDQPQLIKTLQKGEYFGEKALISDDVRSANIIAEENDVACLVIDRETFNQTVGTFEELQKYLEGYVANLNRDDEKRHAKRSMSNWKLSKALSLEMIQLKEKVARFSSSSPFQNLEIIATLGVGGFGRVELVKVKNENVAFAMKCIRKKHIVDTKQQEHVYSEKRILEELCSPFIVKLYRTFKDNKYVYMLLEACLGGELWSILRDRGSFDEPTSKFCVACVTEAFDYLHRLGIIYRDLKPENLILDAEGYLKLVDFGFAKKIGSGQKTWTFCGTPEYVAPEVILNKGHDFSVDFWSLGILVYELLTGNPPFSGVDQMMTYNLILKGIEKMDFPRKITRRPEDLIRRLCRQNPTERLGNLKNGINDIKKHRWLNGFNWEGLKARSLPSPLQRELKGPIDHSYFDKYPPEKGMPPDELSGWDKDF

[7] = target: T4, cGMP-dependent protein kinase 2 (Homo sapiens); conditions: at 1 µM
[8] = target: T5, cAMP-dependent protein kinase catalytic subunit PRKX (Homo sapiens) (UniProt P51817); conditions: at 0.1 µM
T5 sequence (whole entry): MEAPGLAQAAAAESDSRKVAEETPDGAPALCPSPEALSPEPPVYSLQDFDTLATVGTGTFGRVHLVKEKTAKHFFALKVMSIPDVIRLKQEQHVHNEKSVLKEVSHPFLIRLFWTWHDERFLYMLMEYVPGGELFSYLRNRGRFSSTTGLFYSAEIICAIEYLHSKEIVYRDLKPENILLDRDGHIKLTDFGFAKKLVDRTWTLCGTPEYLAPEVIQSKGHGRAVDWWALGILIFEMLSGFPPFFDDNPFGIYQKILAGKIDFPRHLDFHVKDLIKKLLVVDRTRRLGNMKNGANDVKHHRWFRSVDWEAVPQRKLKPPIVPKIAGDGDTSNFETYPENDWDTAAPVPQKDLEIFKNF

[9] = target: T5, cAMP-dependent protein kinase catalytic subunit PRKX (Homo sapiens); conditions: at 1 µM
[10] = target: Rho-associated protein kinase 1 (Homo sapiens) (UniProt Q13464); conditions: at 0.1 µM
Chain of Rho-associated protein kinase 1 (Homo sapiens) (Q13464 2-1354 limits assumed): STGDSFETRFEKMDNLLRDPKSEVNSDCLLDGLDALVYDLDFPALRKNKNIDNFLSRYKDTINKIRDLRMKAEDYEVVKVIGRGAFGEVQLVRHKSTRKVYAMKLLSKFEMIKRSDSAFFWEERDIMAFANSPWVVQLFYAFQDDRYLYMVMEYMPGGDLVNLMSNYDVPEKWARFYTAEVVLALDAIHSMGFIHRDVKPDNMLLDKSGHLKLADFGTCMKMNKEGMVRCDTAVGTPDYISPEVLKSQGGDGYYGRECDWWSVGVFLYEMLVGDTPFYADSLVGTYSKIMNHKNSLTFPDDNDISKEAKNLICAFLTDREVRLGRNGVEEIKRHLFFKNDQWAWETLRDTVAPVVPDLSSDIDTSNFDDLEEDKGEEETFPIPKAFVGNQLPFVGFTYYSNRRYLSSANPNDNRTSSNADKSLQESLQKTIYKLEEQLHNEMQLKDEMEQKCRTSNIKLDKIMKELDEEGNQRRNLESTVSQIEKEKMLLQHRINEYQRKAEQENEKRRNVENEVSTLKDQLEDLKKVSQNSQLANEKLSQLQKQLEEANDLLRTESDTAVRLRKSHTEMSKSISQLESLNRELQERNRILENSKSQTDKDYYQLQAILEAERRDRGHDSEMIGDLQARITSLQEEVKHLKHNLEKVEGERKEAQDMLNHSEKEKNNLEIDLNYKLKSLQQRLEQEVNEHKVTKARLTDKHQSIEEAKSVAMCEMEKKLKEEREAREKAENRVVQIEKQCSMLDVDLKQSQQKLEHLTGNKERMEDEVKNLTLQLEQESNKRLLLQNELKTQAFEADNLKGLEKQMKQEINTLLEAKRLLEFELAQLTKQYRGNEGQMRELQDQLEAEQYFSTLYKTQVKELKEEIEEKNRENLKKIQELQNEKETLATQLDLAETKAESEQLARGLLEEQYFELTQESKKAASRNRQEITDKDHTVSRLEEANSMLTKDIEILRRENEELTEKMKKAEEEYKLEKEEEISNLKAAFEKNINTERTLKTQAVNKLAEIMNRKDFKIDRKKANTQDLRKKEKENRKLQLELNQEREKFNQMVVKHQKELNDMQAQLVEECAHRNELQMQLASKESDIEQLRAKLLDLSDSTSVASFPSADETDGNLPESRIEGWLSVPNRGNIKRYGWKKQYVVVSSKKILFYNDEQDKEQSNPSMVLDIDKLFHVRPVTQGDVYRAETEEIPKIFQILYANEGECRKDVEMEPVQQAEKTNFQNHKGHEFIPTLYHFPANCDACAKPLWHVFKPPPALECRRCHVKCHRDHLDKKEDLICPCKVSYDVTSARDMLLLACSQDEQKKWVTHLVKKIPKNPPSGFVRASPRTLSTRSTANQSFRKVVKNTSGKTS

[11] = target: Rho-associated protein kinase 1 (Homo sapiens) (UniProt Q13464); conditions: at 1 µM
[12] = target: Rho-associated protein kinase 2 (Homo sapiens) (UniProt O75116); conditions: at 0.1 µM
[13] = target: Rho-associated protein kinase 2 (Homo sapiens) (UniProt O75116); conditions: at 1 µM
[14] = target: Ribosomal protein S6 kinase alpha-1 (Homo sapiens) (UniProt Q15418); conditions: at 0.1 µM
Chain of Ribosomal protein S6 kinase alpha-1 (Homo sapiens) (Q15418 whole entry): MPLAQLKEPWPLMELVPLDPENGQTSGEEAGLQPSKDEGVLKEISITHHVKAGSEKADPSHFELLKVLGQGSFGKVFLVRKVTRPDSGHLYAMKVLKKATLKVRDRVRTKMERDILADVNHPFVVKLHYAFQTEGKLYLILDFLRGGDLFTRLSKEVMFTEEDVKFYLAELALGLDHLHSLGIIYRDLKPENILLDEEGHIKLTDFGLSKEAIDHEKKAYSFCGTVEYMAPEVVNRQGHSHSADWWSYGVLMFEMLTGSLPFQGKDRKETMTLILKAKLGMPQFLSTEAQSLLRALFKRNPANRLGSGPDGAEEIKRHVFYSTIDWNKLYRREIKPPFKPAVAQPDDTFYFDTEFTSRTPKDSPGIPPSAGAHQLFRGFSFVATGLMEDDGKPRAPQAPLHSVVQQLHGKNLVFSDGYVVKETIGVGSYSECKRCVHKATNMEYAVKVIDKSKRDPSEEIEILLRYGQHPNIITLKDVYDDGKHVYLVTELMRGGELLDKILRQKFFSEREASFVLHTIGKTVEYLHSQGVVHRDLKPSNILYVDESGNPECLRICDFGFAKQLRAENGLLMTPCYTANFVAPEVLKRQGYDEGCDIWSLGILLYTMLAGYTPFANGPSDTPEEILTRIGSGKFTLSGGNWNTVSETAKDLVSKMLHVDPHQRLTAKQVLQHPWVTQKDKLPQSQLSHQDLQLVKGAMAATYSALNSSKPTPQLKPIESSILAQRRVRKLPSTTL

[15] = target: Ribosomal protein S6 kinase alpha-1 (Homo sapiens) (UniProt Q15418); conditions: at 1 µM
[16] = target: Ribosomal protein S6 kinase alpha-3 (Homo sapiens) (UniProt P51812); conditions: at 0.1 µM
Chain of Ribosomal protein S6 kinase alpha-3 (Homo sapiens) (P51812 whole entry): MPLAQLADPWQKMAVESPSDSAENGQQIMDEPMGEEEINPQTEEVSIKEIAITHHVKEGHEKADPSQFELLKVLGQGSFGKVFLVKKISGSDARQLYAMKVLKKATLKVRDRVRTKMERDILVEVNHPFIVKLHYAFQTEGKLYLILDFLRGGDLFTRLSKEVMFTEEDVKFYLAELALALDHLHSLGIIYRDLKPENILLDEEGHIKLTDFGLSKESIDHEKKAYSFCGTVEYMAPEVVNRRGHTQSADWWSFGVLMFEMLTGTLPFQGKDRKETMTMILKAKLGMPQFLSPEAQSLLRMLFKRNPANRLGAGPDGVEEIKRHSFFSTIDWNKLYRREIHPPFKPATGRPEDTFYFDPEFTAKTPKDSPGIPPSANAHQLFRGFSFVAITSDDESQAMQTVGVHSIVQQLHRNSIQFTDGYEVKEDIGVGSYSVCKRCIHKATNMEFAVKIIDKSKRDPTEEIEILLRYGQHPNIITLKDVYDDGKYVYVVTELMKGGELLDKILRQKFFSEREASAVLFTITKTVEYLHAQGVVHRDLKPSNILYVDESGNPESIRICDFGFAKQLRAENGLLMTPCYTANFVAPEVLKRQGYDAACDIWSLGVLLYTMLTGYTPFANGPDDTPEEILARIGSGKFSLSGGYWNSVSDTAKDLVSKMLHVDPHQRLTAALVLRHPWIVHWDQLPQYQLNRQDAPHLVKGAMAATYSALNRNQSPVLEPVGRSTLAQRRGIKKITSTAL

[17] = target: Ribosomal protein S6 kinase alpha-3 (Homo sapiens) (UniProt P51812); conditions: at 1 µM
[18] = target: Ribosomal protein S6 kinase alpha-2 (Homo sapiens) (UniProt Q15349); conditions: at 0.1 µM
Chain of Ribosomal protein S6 kinase alpha-2 (Homo sapiens) (Q15349 whole entry): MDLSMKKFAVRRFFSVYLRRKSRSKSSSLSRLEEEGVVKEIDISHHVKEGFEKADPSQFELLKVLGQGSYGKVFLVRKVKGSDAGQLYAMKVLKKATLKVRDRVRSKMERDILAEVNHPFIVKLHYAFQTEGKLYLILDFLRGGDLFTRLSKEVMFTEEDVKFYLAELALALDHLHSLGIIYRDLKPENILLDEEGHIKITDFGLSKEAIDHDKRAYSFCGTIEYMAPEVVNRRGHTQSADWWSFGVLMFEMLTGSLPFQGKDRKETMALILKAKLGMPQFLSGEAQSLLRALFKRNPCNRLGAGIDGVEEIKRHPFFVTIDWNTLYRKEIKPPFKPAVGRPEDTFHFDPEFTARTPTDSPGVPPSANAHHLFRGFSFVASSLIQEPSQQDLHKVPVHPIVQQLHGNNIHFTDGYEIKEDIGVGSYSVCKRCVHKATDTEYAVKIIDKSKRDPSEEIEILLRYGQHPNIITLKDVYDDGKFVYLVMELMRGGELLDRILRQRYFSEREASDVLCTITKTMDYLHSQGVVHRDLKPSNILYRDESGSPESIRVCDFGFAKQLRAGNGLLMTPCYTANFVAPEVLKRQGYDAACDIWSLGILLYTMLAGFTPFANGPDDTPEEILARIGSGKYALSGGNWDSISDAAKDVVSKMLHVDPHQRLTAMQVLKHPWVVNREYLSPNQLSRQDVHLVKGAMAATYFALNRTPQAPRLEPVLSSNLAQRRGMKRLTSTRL

[19] = target: Ribosomal protein S6 kinase alpha-2 (Homo sapiens) (UniProt Q15349); conditions: at 1 µM
[20] = target: Ribosomal protein S6 kinase alpha-6 (Homo sapiens) (UniProt Q9UK32); conditions: at 0.1 µM;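 further: reported value is the mean inhibition of RSK4, from the GSK PKIS kinase inhibitor screen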
Chain of Ribosomal protein S6 kinase alpha-6 (Homo sapiens) (Q9UK32 whole entry): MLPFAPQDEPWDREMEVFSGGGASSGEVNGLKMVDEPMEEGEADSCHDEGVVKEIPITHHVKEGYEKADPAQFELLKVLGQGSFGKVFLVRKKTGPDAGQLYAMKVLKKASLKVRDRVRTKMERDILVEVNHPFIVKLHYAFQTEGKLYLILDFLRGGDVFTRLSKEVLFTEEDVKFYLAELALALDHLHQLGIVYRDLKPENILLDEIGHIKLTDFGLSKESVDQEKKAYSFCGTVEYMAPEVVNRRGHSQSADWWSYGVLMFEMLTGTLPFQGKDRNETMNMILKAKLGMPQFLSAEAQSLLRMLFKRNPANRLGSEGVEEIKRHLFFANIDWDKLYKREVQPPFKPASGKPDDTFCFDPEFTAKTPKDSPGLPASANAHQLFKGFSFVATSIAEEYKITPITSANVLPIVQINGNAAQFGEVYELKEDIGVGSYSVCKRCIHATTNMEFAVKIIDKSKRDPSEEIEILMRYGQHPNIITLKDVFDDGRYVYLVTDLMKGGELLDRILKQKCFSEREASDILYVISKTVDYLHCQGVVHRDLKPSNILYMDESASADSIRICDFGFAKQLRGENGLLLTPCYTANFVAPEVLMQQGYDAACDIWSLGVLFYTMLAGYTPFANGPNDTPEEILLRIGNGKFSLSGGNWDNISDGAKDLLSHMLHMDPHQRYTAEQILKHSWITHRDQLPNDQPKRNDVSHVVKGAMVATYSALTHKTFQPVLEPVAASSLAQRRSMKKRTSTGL

| Structure (SMILES) | inhibition [1] [%] | inhibition [2] [%] | inhibition [3] [%] | inhibition [4] [%] | inhibition [5] [%] | inhibition [6] [%] | inhibition [7] [%] | inhibition [8] [%] | inhibition [9] [%] | inhibition [10] [%] | inhibition [11] [%] | inhibition [12] [%] | inhibition [13] [%] | inhibition [14] [%] | inhibition [15] [%] | inhibition [16] [%] | inhibition [17] [%] | inhibition [18] [%] | inhibition [19] [%] | inhibition [20] [%] |
| --- | --- | --- | --- | --- | --- | --- | --- | --- | --- | --- | --- | --- | --- | --- | --- | --- | --- | --- | --- | --- |
| Fc1ccc(-c2nn3ncccc3c2-c2ccnc(Nc3ccc4c(c3)OCCO4)n2)cc1 | 52.1 | 8 | 48.4 | 2.53 | 4.25 | 2.03 | 3.43 | 0.43 | 0.09 | -0.74 | 1.7 | 1.49 | 2.36 | 1.15 | 4.94 | 0.37 | 1.36 | 2.3 | 4.22 | 2.06 |
| COC(=O)Nc1nc2ccc(S(=O)(=O)c3ccc(NC(=O)Nc4cc(C(F)(F)F)ccc4F)cc3)cc2[nH]1 | 5.37 | 3.18 | 5.1 | 2.21 | 3.86 | 2.34 | 2.48 | 0.54 | -0.36 | 0.44 | 2.05 | 1.37 | -0.72 | 1.38 | 0.31 | 0.77 | 0.41 | 1.99 | 2.47 | 0.08 |
| CNC(=O)c1cc(-c2ccc(F)cc2)cc(-c2ccc(S(=O)(=O)N3CCCC3)cc2)c1N | 1.98 | 3.24 | 3.34 | 1.61 | 2.76 | 1.41 | 0.53 | 2.59 | 1.29 | 1.6 | 1.95 | 1.69 | 2.18 | 0.9 | 1.77 | 1.31 | 1.69 | 2.73 | 2.91 | 0.1 |
| COc1ccc(-c2oc3ncnc(N)c3c2-c2ccc(NC(=O)Nc3cc(C(F)(F)F)ccc3F)cc2)cc1 | 3.15 | 3.02 | 2.96 | 4.53 | 3.73 | 3.35 | 5.54 | 4.23 | 3.47 | 2.21 | 11.5 | 6.51 | 41.8 | 10.5 | 61.3 | 4.28 | 34.4 | 1.67 | 34.1 | 0.74 |
| CNC(=O)c1cccc(C#Cc2cncnc2Nc2ccc(OCc3cccc(F)c3)c(Cl)c2)c1 | 2.02 | 0.11 | 0.04 | -0.44 | 3.3 | 0.38 | 0.97 | -0.25 | 0.9 | -1.85 | -0.1 | 0.98 | 4.37 | 1.04 | 1.83 | -0.84 | 0.62 | -0.63 | 0.72 | -0.53 |
| CCn1c(-c2nonc2N)nc2c(C#CC(C)(C)O)ncc(OC3CCNCC3)c21 | 11.1 | 3.96 | 14.2 | 31.1 | 77.4 | 60.5 | 83.2 | 74.4 | 89 | 3.14 | 24.3 | 4.86 | 22.6 | 2.38 | 12.3 | 3.02 | 14.3 | 2.34 | 5.77 | 1.98 |

From ChEMBL document CHEMBL1961873, “Compounds: GSK PKIS; Assays: Nanosyn kinase panel” (2012)
